Screens (PubChem)
The list is not random: actives were taken first. Their share in the collection is about 2.3%.
GLS inh: inhibitors of human glutaminase (GLS); O94925; GLS enzymatic activity, qHTS titration; Potency, µM (doses to about 45.5 µM), without a hit: at the highest dose activity change, negative = inhibition, most hits filed as inhibitors; 410,000 compounds, 0.21% hits; AID 624170; note: % is set by controls: 0 for no effect and ±100 for the full control effect
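Glutamate formation by hKGA was monitored fluorometrically using coupled glutamate oxidase, HRP and Amplex Red. Substrate was added as 1 mM L-glutamine solution; incubation was 30 min at RT after an initial read.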
GRP78 ERSR act: induces the endoplasmic reticulum stress response in human glioma cells; U87-MG GRP78 promoter luciferase reporter, 16 h; Potency, µM, for the others: at the top dose activation, usual class: activators; 420,000 compounds, 0.02% hits; AID 602332; note: series mostly up to about 76 µM; % of control where 0% means no effect; nearly all actives have a fitted effect of over 35% in size
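ERSR induction read as luciferase luminescence (Bright-Glo, 10 min at room temperature) in stably transfected human U87-MG glioma cells exposed to compounds for 16 h, using GRP78 as sensor.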
GLP1R inv ag: acts as inverse agonist at human GLP-1 receptor | P43220 | HEK293 GLP-1R CRE-luciferase, luminescence, 24 h; GLP-1R form is constitutively active | Potency, µM (doses to about 38.3 µM), for the others: at the highest dose activity change, negative = inhibition, actives largely listed as inhibitors | 410,000 compounds, 1.6% hits; note: % is set by controls: 0 for no effect and ±100 for the full control effect; nearly all actives have a fitted effect of over 55% in size
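Luminescence readout: a drop in cAMP-driven luciferase signal flags inverse agonism at a constitutively active GLP-1R stably expressed in HEK293. Compound exposure lasted 24 hr at 37 deg C, 5% CO2.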
PTHR1 agonist: PTHR1 (human) receptor agonism. HEK293 GP2 PTHR1 cells, GloSensor cAMP luminescence, 1 h. AID 743266. Potency, µM (doses to about 115 µM), for the others: top-dose activation, usual class: activators. 410,000 compounds, 0.075% hits; note: nearly all actives have a fitted effect of over 55% in size
Target sequence (Q03431 whole entry, looked up): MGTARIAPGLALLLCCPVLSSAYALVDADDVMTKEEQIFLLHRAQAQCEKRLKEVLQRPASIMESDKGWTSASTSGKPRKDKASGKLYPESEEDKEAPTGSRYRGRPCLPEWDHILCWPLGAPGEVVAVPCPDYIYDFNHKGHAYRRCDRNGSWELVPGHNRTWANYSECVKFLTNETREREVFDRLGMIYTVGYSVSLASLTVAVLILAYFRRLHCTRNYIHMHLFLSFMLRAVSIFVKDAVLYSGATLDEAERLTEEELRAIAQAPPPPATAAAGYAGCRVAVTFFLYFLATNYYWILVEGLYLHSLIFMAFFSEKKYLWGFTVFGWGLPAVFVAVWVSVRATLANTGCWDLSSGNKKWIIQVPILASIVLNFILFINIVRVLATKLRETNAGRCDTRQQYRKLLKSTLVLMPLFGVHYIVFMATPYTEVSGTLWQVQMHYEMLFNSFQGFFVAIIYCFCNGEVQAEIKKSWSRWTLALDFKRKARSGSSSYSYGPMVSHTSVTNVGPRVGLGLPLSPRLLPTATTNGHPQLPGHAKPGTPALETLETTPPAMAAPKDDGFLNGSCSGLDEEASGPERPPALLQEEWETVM
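HEK-293-derived GP2 cells expressing PTHR1 and a GloSensor cAMP reporter, 3,000/well, plated overnight, given luciferin plus IBMX (each 0.5 mM as added) for 1 h at 37 °C, then compound for 1 h at 37 °C. Luminescence was read after 15 min at room temperature.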
ALOX12 inh: blocks human arachidonate 12S-lipoxygenase; Potency, µM (doses to about 108 µM), without a hit: at the highest dose activity change, negative = inhibition, hits mostly inhibitors; AID 1671190; purified 12hLO, xylenol orange hydroperoxide absorbance; P18054; 580,000 compounds, 1.1% hits; note: % is set by controls: 0 for no effect and ±100 for the full control effect
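Hydroperoxide product was detected by ferrous iron/xylenol orange as the 573 to 405 nm absorbance ratio. Arachidonic acid at 40 uM (final) was turned over for 30 min at room temperature by 150 nM human 12hLO, pH 7.0 Hepes buffer, after 15 min compound preincubation.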
GLP-1R agonist: GLP-1 receptor (human) agonism; 380,000 compounds, 0.007% hits; HEK293 GLP-1R CRE-luciferase, luminescence, 4-6 h; cells express a hypersensitive GLP-1R form; Potency, µM (top dose mostly 45.6 µM), for the others: top-dose activation, actives largely listed as activators; note: % of control where 0% means no effect
* = called active by the depositor; [ ] = dose if it differs, or a comment. Calls come from the whole dose curve; as a rule, active = well fitted curve in the direction sought with a large enough effect; inconclusive = small, poorly fitted or top-dose-only effect, or another doubt; inactive = no such curve, though single readings can be large; an effect the other way counts as inactive or inconclusive. Potency is the fitted concentration of half-maximal effect.

What do the screens show for `CC(C)CCN1C(=O)c2ccc(-c3nc4ccccc4o3)cc2C1=O`?
ALOX12 inh: -45%

Results for N#C/C(=C\c1ccc(N2CCOCC2)o1)C(=O)NC1CCCCC1 ?
GLS inh: 20%; GRP78 ERSR act: 2%; GLP1R inv ag: 70%; PTHR1 agonist: inactive; ALOX12 inh: inconclusive; GLP-1R agonist: inconclusive

What do the screens show for `CC1(C(=O)NCc2cccnc2)CCC(=O)N1Cc1ccccc1Cl` (configuration not stated)?
ALOX12 inh: 11%

What do the screens show for `COc1nccnc1NS(=O)(=O)c1ccc(NC(=S)NC(=O)c2ccccc2)cc1`?
GLS inh: 22%; GRP78 ERSR act: -2%; GLP1R inv ag: 2%; PTHR1 agonist: inactive; ALOX12 inh: 35µM*; GLP-1R agonist: -14%

How did CCOC(=O)c1cccn1C1C(=O)N(Cc2ccc(Cl)nc2)c2c(F)cccc21 (configuration not stated) do in these assays?
ALOX12 inh: 56µM*

Results for Clc1ccc(-c2csc(NC3CC3)n2)cc1 ?
ALOX12 inh: 8.9µM*

How did CC(=O)Nc1cc(-c2nc3ccccc3s2)ccc1C do in these assays?
GLS inh: -2%; GLP1R inv ag: 8%; PTHR1 agonist: inactive; ALOX12 inh: -2%

How did CCCN(CCC)c1nc2ccccc2nc1C(C#N)C(=O)OC(C)COC (configuration not stated) do in these assays?
GLS inh: 9%; GRP78 ERSR act: -5%; GLP1R inv ag: 10µM*; PTHR1 agonist: inactive; ALOX12 inh: 0%; GLP-1R agonist: 17%

What do the screens show for `CC(NC(=O)c1cccc(C(F)(F)F)c1)C1CC2CCC1C2` (configuration not stated)?
ALOX12 inh: 36%

How did O=C1c2ccccc2C(=O)N1c1nccs1 do in these assays?
GLS inh: 1%; GRP78 ERSR act: -1%; GLP1R inv ag: 7%; PTHR1 agonist: -37%; ALOX12 inh: -15%; GLP-1R agonist: 10%

How did COc1ccc(CC(=O)OC(C)C(=O)c2ccc(C)cc2)cc1Br (configuration not stated) do in these assays?
ALOX12 inh: -3%

Results for Cc1ccc(CN(CCc2ccccc2)C(=O)c2ccc(C#N)cc2)s1 ?
ALOX12 inh: -3%

Results for CCOC(=O)c1c(NC(=O)CC2Nc3ccccc3NC2=O)sc(C)c1C (configuration not stated) ?
GLS inh: 13µM*; GRP78 ERSR act: -2%; GLP1R inv ag: 4%; PTHR1 agonist: inactive; ALOX12 inh: 66%; GLP-1R agonist: 3%

How did Cc1ccc(Cl)cc1N1CCN(C(=O)COc2ccc3c(c2)CCC3)CC1 do in these assays?
GLS inh: 3%; GRP78 ERSR act: -3%; GLP1R inv ag: 10µM*; PTHR1 agonist: -28%; ALOX12 inh: -27%; GLP-1R agonist: 20%

How did O=C(C(Cc1ccccc1)n1cccc1)N1CCN(Cc2ccccc2)CC1 (configuration not stated) do in these assays?
GLS inh: -10%; GRP78 ERSR act: -3%; GLP1R inv ag: inconclusive; PTHR1 agonist: -17%; GLP-1R agonist: -2%

Results for C=CCCC(=O)NC1CCN(Cc2cccc(C(F)(F)F)c2)CC1 ?
ALOX12 inh: 39%

How did O=C(CC[C@@H]1CNC(=O)[C@@H]2C[C@H](NC(=O)c3cccc(F)c3)CN12)NCc1cccnc1 do in these assays?
ALOX12 inh: 72%[176 µM]

Results for COc1ccc(CCC(=O)N2c3ccccc3N=C(c3ccc(C(F)(F)F)cc3)C2C(=O)NC(C)(C)C)cc1 (configuration not stated) ?
GLP1R inv ag: 4.5µM*; PTHR1 agonist: inactive; ALOX12 inh: -16%

How did CCCNC(=O)N[C@@H]1C[C@H](Cn2cc(-c3cccnc3)nn2)[C@@H](O)[C@H]1O do in these assays?
ALOX12 inh: 14µM*

How did Cc1cccc(NC(=O)c2cccc(Cn3cc(Br)c([N+](=O)[O-])n3)c2)c1C do in these assays?
GLS inh: -2%; GRP78 ERSR act: -3%; GLP1R inv ag: 10µM*; PTHR1 agonist: -42%; ALOX12 inh: -9%; GLP-1R agonist: 5%

What do the screens show for `c1ccc(-c2nn[nH]n2)cc1`?
GLS inh: 5%; GRP78 ERSR act: -5%; GLP1R inv ag: 7%; PTHR1 agonist: -21%; ALOX12 inh: -1%; GLP-1R agonist: -1%

What do the screens show for `COc1ccc(C2CC(=O)N3CN(c4ccc(C)c(Cl)c4)CSC3=C2C#N)cc1OC` (configuration not stated)?
GLS inh: 16%; GRP78 ERSR act: -2%; GLP1R inv ag: -4%; PTHR1 agonist: -39%; ALOX12 inh: 35µM*; GLP-1R agonist: -3%

How did CC(C)(C)C(=O)/C(=C/c1ccc(Cl)cc1)n1cncn1 do in these assays?
GLS inh: 2%; GRP78 ERSR act: -14%; GLP1R inv ag: 4µM*; PTHR1 agonist: -45%; ALOX12 inh: 0%; GLP-1R agonist: -4%

How did COC(=O)c1cc2oc3ccccc3c2n1Cc1ccccn1 do in these assays?
GLS inh: -4%; GRP78 ERSR act: 2%; GLP1R inv ag: 4.5µM*; PTHR1 agonist: -13%[57.5 µM]; ALOX12 inh: -29%; GLP-1R agonist: 13%

What do the screens show for `Cc1c(C(=O)NCc2ccc(F)cc2)oc2ccc(S(=O)(=O)N3CCCCC3)cc12`?
GLS inh: -2%; GRP78 ERSR act: -4%; GLP1R inv ag: 10µM*; PTHR1 agonist: inactive; ALOX12 inh: inconclusive

What do the screens show for `COc1cc(CC(=O)Nc2cc(S(=O)(=O)N3CCCCC3)ccc2C)cc(OC)c1OC`?
ALOX12 inh: 22µM*

Results for C=C1CCN([C@@H](Cc2ccccc2)C(=O)NCc2ccc(Cl)c(Cl)c2)S(=O)(=O)c2ccccc21 ?
GLS inh: -5%; GRP78 ERSR act: -3%; GLP1R inv ag: 11µM*; PTHR1 agonist: 1%; ALOX12 inh: 9%; GLP-1R agonist: 3%
